Source: PubChem BioAssay
Shown are actives, neighbours in structure and some others; about 2.3% of the full set was active somewhere.
CHO-K1 Ca antag: counter-screen for M1 antagonists: effect in parental CHO-K1 cells; ATP-induced calcium, Fluo-8 fluorescence; inhibition, % at 3 µM; AID 602250; hit rate 0.6% among 360,000;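 active = inhibition above a per-plate cutoff, the plate's mean sample inhibition plus 3 SD, cut at about 24% in these data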
CHRM1 PAM: human CHRM1 positive allosteric modulation; AID 588819; hit rate 0.088% among 360,000; activation, % at 3 µM; CHO-K1 hM1, Fluo-8 calcium fluorescence, ACh EC20; 0% = ACh EC20, 100% = maximal ACh; P11229; in the data active = activation above about 19%, passing the limit was not always enough
Target sequence (P11229 whole entry, looked up): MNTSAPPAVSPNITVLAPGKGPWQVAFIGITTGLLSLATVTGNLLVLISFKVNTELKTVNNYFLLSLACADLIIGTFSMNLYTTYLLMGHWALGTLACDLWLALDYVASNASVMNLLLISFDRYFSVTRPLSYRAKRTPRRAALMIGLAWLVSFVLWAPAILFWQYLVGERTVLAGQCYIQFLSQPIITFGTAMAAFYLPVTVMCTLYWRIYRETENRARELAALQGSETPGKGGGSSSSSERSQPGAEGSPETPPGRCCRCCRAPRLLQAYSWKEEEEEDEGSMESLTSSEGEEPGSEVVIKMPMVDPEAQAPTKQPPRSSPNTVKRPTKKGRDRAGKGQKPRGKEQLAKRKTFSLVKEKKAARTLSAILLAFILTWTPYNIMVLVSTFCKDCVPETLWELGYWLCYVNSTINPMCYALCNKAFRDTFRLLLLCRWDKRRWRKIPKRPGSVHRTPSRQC
M1 antag: blocks human M1 muscarinic receptor | AID 588852 | hit rate 1.3% among 360,000 | P11229 | inhibition, % at 3 µM | CHO-K1 hM1, Fluo-8 calcium fluorescence, ACh EC80 antagonist;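 active = percent inhibition above its own plate's cutoff, namely the mean of that plate's compound wells plus 3 SD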;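 also: peak over basal fluorescence ratio during 140 s after agonist addition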
M1 ag parental: nonselective activator or artifact in parental CHO-K1 cells. hit rate 0.48% among 360,000. AID 602248. activation, % at 3 µM. Fluo-8 calcium fluorescence; scaled to maximal ATP response, vehicle zero; in the data active = activation above about 15%;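 also: untransfected CHO-K1 host cells lacking M1 receptor as counterscreen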
M1 PAM parental: M1 PAM counterscreen hit in parental CHO-K1 cells; ATP EC20, Fluo-8 calcium fluorescence; 0% at ATP EC20, 100% at ATP max; activation, % at 3 µM; hit rate 0.02% among 360,000;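 active = activation above the run cutoff, the mean activation of all test compounds plus 3 SD, cut at about 40% in these data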;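 also: peak over basal fluorescence ratio in a 140 s read after ATP addition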
CHRM1 agonist: human M1 muscarinic receptor agonism | P11229 | CHO-K1 hM1, Fluo-8 calcium fluorescence, agonist mode; 0% DMSO, 100% acetylcholine EC100 | activation, % at 3 µM | hit rate 0.33% among 360,000 | AID 588814;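 active = activation above the run's mean compound activation plus 3 SD, cut at about 16% in these data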;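 also: peak over basal fluorescence ratio within a 140 s kinetic read after compound addition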
Of the large screens only hits and unclear results are named; the others gave an inactive call.

c1ccc(COc2ccc(CN3CCN(c4ccccn4)CC3)cc2)cc1	M1 antag 32.5
CCOC(=O)N1CCN(c2ccnc3cc(Cl)ccc23)CC1	M1 antag 90.8
CN(Cc1cccnc1)C(=O)c1cc(COc2ccc3c(c2)CCCC3)on1	M1 antag 64
O=C(Nc1nonc1NC(=O)c1cccs1)c1cccs1	none
N=c1occ(C(=O)c2cc(F)ccc2O)cc1C(=O)NC1CCCCC1	CHO-K1 Ca antag 23.7
COc1ccc(C(C)(O)c2nc(-c3cccc(C(F)(F)F)c3)cs2)cc1 (stereo unspecified)	none
CCOC(=O)C1=C[C@@H](CC)N(S(=O)(=O)c2ccc([N+](=O)[O-])cc2)[C@H]1c1ccccc1	none
CN(C(=O)C1CCCO1)C1CCS(=O)(=O)C1 (stereo unspecified)	none
O=C(NCCN1CCN(S(=O)(=O)c2ccc(F)cc2)CC1)C(=O)NCc1ccccc1	CHO-K1 Ca antag 24
COc1cc2c(cc1OC)C(C)N(CC(=O)Nc1ccc(S(=O)(=O)N3CCCC3)cc1)CC2 (stereo unspecified)	M1 antag 58
COc1ccc(CCNc2oc(COc3ccc(Br)cc3)nc2C#N)cc1OC	M1 antag 35.9
NC(=O)NC(CC(=O)N1CCc2ccccc2C1)c1ccc(Cl)cc1 (stereo unspecified)	none
COc1ccccc1NC(=O)CSc1nc2ccccc2cc1Cc1ccccc1	M1 PAM parental 42
CCc1ccc(NC(=S)NC2CC3CCCC(C2)N3Cc2cccs2)cc1 (stereo unspecified)	M1 antag 27
COc1ccc(NC(=O)CN2CCN(c3ccccc3)CC2)cc1	none
OC(CN1CCCCC1)CN(c1ccccc1)c1ccccc1 (stereo unspecified)	M1 antag 51
COc1ccc2[nH]c(=O)c(CN(CCO)S(=O)(=O)c3c(C)ccc4nsnc34)cc2c1	CHO-K1 Ca antag 28.9
CC(C)(C)OC(=O)NCc1ccc(CNC(=O)c2[nH]cnc2C(=O)NC2CCN(C(=O)OC(C)(C)C)CC2)cc1	M1 antag 34.5
O=c1c2c(-c3ccccc3)csc2nc2c3ccccc3c(NCCN3CCOCC3)nn12	M1 antag 91.8
COc1cccc(-c2c(C(=O)N/N=C/c3sccc3C)nnn2-c2nonc2N)c1	none
Cc1cccc(C=Nc2ccc3c4c(cccc24)CC3)c1O	CHO-K1 Ca antag 25, M1 ag parental 15
O=C(COc1ncnc2ccccc12)Nc1cc([N+](=O)[O-])ccc1F	M1 ag parental 17
CNc1snc(C)c1C(=O)OCC(=O)c1ccc(Cl)cc1	M1 antag 35
CCOc1ccccc1N(C(=O)Nc1cccc(Cl)c1)C1=NC(C)CS1 (stereo unspecified)	none
Fc1ccc(-c2cn(-c3ccccc3)c3[n+]2CCS3)cc1	none
COc1cc(NC(=O)c2cc3ccccc3cc2O)c(OC)cc1Cl	none
O=C1/C(=C/c2ccc(F)cc2)CCC1C1CCCC1 (stereo unspecified)	CHO-K1 Ca antag 24
O=C(CCN1CCN(Cc2ccccc2)CC1)Nc1ccc(OCc2ccccc2)cc1	M1 antag 24.4
COc1ccc(NC(=O)C2CCN(S(C)(=O)=O)CC2)c(OC)c1	none
CCN(C(=O)COC(=O)c1ccc2c(c1)OCO2)c1c(N)n(Cc2ccccc2)c(=O)[nH]c1=O	none
CC(=O)Nc1nc(=S)n(-c2ccccc2)[nH]1	none
COc1ccc(OC)c(S(=O)(=O)N2CCC(C(=O)Nc3ccc(C)c(C)c3)CC2)c1	M1 antag 36.4
CCN1CCN(c2nc3c(c(=O)[nH]c(=O)n3C)n2CCSc2nc3ccccc3s2)CC1	CHRM1 agonist 30
Cc1ccc(NC(=O)CSc2nnc(CNC(=O)c3c(F)cccc3Cl)o2)cc1	CHO-K1 Ca antag 26
CC(=O)c1sc(NC(=O)CCc2ccccc2)nc1C	none
Cc1cccc(C(=O)Oc2cccc3c(O)cccc23)c1	none
Cn1c(N)c(C(=O)CSc2nnnn2-c2ccccc2)c(=O)n(C)c1=O	none
CCCCOC(=O)c1ccc(O)cc1	none
C#CCOCCOCCOCCNc1nc(N2CCN(C(=O)CCCCCCCCCCNC(=O)[C@H]([C@@H](C)CC)n3cc(CCCCCN)nn3)CC2)nc(N2CCN(C(=O)CCCCCCCCCCNC(=O)[C@H](CCCCN)n3cc(CCCC(=O)O)nn3)CC2)n1	CHRM1 agonist 18
CCN(CC1CCCN(CCc2cccc(OC)c2)C1)C(=O)c1ccoc1C (stereo unspecified)	none
CN(CCN(C)C(C)(C)C)C(=O)C(c1ccccc1)c1ccccc1	M1 antag 97
